Reference: PubChem BioAssay (EPA / NIEHS)
“And” between values parts separate entries of the source, which are not always exact repeats. Identical values can stand only once. A structure can be active in one record and inactive in another. The source made the active and inactive calls. Rule for the calls: active = hit-call score of the fitted dose curve at least 0.9, where 1 is the maximum; inactive = score below 0.9.

Read-out: Monocyte Chemoattractant Protein-1 (MCP1), CCL2 (gene 6347)
Test: BSK_SAg_MCP1: BioMAP Diversity Plus: SAg Assay for Monocyte Chemoattractant Protein-1 (MCP1) Biomarker Activity (AID 2283090)
Conditions: primary human HUVEC with PBMC; actives raise or lower the signal
Experimental: BSK_SAg is a cell-based, multiplexed-readout assay that uses umbilical vein endothelium and peripheral blood mononuclear cells, a human vascular primary cell co-culture, with measurements taken at 24 hours after chemical dosing in a 96-well plate.BSK_SAg_MCP1 is an assay component measured in the BSK_SAg assay. It measures MCP-1 antibody related to regulation of gene expression using ELISA technology.Data from the assay component BSK_SAg_MCP1 was analyzed into 1 assay endpoint. This assay endpoint, BSK_SAg_MCP1, was analyzed with bidirectional fitting relative to DMSO as the negative control and baseline of activity. Using a type of binding reporter, gain or loss-of-signal activity can be used to understand changes in the signaling as they relate to the gene CCL2. Furthermore, this assay endpoint can be referred to as a primary readout, because this assay has produced multiple assay endpoints where this one serves a signaling function. To generalize the intended target to other relatable targets, this assay endpoint is annotated to the cytokine intended target family, where the subfamily is chemotactic factor.
The levels of cell surface (or secreted, indicated by the prefix "s") biomarker endpoints were measured by ELISA. Overt cytotoxicity to cells in confluent adherent cultures (all systems other than the BT system) was assessed by measuring total protein levels using sulforhodamine B (SRB) staining in parallel cultures at the time of biomarker measurements, indicated as SRB endpoints. For proliferation assays for adherent cell types, individual cell types are cultured at sub-confluence and relative cell numbers quantified by SRB staining at time points optimized for each system (48 h: 3C and CASM3C systems; 72 h: BT and HDF3CGF systems; 96 h: SAg system). SRB was performed by staining cells with 0.1% SRB after fixation with 10% TCA and reading wells at 560 nm.Viability and proliferation of PBMC (T cells) was quantified by Alamar Blue reduction for the SAg and BT systems. For PBMC viability (referred to as PBMC Cytotoxicity within the assay endpoint names), cells were plated (75,000/well in a 96-well plate) and then chemical samples added for 1 h before addition of activators, SEB and TSST-1 (20 ng/mL final concentration each). Cells were incubated for 90 h. Then, Alamar Blue (20 uL/well) (Invitrogen, Cat DAL1100) was added for 6 h, and the plates were read with a fluorescence microplate reader at 546/580 nm (excitation/emission). For PBMC proliferation, cells were plated and activated as above but incubated for only 16 h prior to addition of Alamar Blue. Plates were read after 6 h.

| SMILES | outcome | AC50 |
| --- | --- | --- |
| FC(F)(F)C(F)(F)C(F)(F)C(F)(F)C(F)(F)C(F)(F)C(F)(F)I | inactive |  |
| C=C(C)C(=O)OCC(F)(F)C(F)(F)C(F)(F)C(F)(F)C(F)(F)C(F)(F)C(F)(F)F | inactive |  |
| Oc1ccc(Nc2ccccc2)cc1 |  | 20 µM (active) |
| CCc1ccc(C(c2ccc(CC)cc2)C(Cl)Cl)cc1 |  | 31.8 µM (active) |
| FC(F)(F)C(F)(F)C(F)(F)C(F)(F)C(F)(F)C(F)(F)C(F)(F)C(F)(F)CCS | inactive |  |
| CCN(CC)c1ccc2c(C)cc(=O)oc2c1 | inactive |  |
| FC(F)(F)C(F)(F)C(F)(F)CI | inactive |  |
| C=C(C)C(=O)OCCC(F)(F)C(F)(F)C(F)(F)C(F)(F)C(F)(C(F)(F)F)C(F)(F)F | inactive |  |
| O=C(O)C(F)(F)C(F)(F)C(F)(F)C(F)(F)C(F)(F)C(F)(F)C(F)(F)C(F)(F)C(F)(F)C(F)F |  | 44.9 µM (active) and 46 µM (active) |
| CO[Si](OC)(c1ccccc1)c1ccccc1 | inactive |  |
| FC1CC(F)(F)C(F)(F)C1(F)F (stereo not given) | inactive |  |
| Nc1ccc([N+](=O)[O-])cc1O | inactive |  |
| CCO[Si](CCC(F)(F)C(F)(F)C(F)(F)C(F)(F)C(F)(F)C(F)(F)F)(OCC)OCC | inactive |  |
| FC(F)(F)C(F)(F)C(F)(F)C(F)(F)C(F)(F)CCI | inactive |  |
| OCC(F)(F)C(F)(F)C(F)(F)C(F)(F)C(F)(F)C(F)(F)F | inactive |  |
| Cc1ccc(S(=O)(=O)OCC(F)(F)C(F)(F)C(F)(F)C(F)(F)C(F)(F)C(F)F)cc1 | inactive |  |
| O=C(O)C(F)(F)C(F)(F)F | inactive |  |
| O=C(O)C(F)(F)C(F)(F)C(F)(F)C(F)(F)C(F)(F)C(F)(F)C(F)(F)C(F)(F)Cl |  | 45.9 µM (active) and 50.4 µM (active) |
| CCCCCCC(C)OC(=O)CCCCC(=O)OC(C)CCCCCC (stereo not given) | inactive |  |

| SMILES | outcome | AC50 |
| --- | --- | --- |
| O=S(=O)(O)C(F)(F)C(F)(F)C(F)(F)C(F)(F)C(F)(F)C(F)(F)C(F)(F)F | inactive |  |
| O=P(O)(O)OCCC(F)(F)C(F)(F)C(F)(F)C(F)(F)C(F)(F)C(F)(F)F | inactive |  |
| N=C(N)C(F)(F)C(F)(F)C(F)(F)C(F)(F)C(F)(F)C(F)(F)C(F)(F)F | inactive | 55 µM (active) |
| C=CC(F)(F)C(F)(F)C(F)(F)C(F)(F)C(F)(F)C(F)(F)C(F)(F)C(F)(F)C=C | inactive |  |
| C=CC(F)(F)C(F)(F)C(F)(F)C(F)(F)C(F)(F)C(F)(F)C(F)(F)C(F)(F)F | inactive |  |
| C=CC(=O)OCC(F)(F)C(F)(F)C(F)(F)C(F)(F)C(F)(F)C(F)(F)C(F)(F)F | inactive |  |
| CS(C)(=O)=O | inactive |  |
| CCCCCCCOC(=O)c1ccccc1C(=O)OCCCCCCC | inactive |  |
| FC(F)(F)C(F)(F)C(F)(F)N(C(F)(F)C(F)(F)C(F)(F)F)C(F)(F)C(F)(F)C(F)(F)F | inactive |  |
| CC(=O)Nc1ccc(N=Nc2cc(C)ccc2O)cc1 | inactive |  |
| O=C(O)C(F)(F)C(F)(F)C(F)(F)C(F)(F)C(F)(F)C(F)(F)C(F)(F)C(F)(F)C(F)(F)C(F)(F)C(F)(F)C(F)(F)C(F)(F)F | inactive |  |
| CCCCC(CC)COP(=O)(O)OCC(CC)CCCC (stereo not given) | inactive |  |
| O=C(O)C(F)(F)C(F)(F)C(F)F | inactive |  |
| FC(F)(Br)C(F)(F)C(F)(F)C(F)(F)C(F)(F)C(F)(F)Br | inactive |  |
| FC(F)(F)C(F)(F)C(F)(F)C(F)(F)C(F)(F)C(F)(F)CCS | inactive |  |
| O=C(Cl)C(F)(F)C(F)(F)C(F)(F)C(F)(F)C(F)(F)C(F)(F)C(F)(F)C(F)(F)F | inactive | 44.8 µM (active) and 43.8 µM (active) |
| OCC(F)(F)C(F)(F)C(F)(F)C(F)F | inactive |  |
| OCC(F)(F)C(F)(F)C(F)(F)F | inactive |  |
| O[Si](c1ccccc1)(c1ccccc1)c1ccccc1 |  | 32.5 µM (active) |
